A selection: hits, their analogues and other compounds. The true share with any hit is near 4.2%.
a7 integrin act – activates integrin-mediated alleviation for muscular dystrophy | alpha7betagal myoblasts, beta-gal FDG fluorescence, 48 h | Potency, µM (doses to about 38.3 µM), without a hit: top-dose activation, actives largely listed as activators | hit rate 0.064% among 350,000;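 note: 100% = response of the positive control SU9516; nearly all actives have a fitted effect of over 60% in size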
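Alpha7betagal+/- myoblasts (passage 13) were plated 16-24 hr, then exposed to compounds (1:260 dilution of DMSO stock) for 48 hours at 37C. After MPER lysis, β-galactosidase reporter activity was read as FDG fluorescence (ex 480/em 540) after 30 minutes.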
MCF10A rereplic – induces DNA re-replication in MCF 10a normal breast cells | Potency, µM (titrated, usually from 46.1 µM), for the others: top-dose activity, positive = re-replication, hits mostly activators | hit rate 2.9% among 350,000 | MCF 10A DNA re-replication, Hoechst nuclear intensity, 48 h; note: % of control where 0% means no effect; nearly all actives have a fitted effect of over 50% in size
Mito fusion yeast – inhibitors of mitochondrial division or activators of mitochondrial fusion | S. cerevisiae fusion-defective mutant growth rescue, CellTiterGlo 48 h | Potency, µM (titrated, usually from 46.1 µM), inactives show top-dose growth rescue (activation), most hits filed as activators | hit rate 0.23% among 320,000 | AID 485298; note: % of control where 0% means no effect; nearly all actives have a fitted effect of over 45% in size
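S. cerevisiae fusion-defective temperature-sensitive mutants (e.g. fzo1-1, mgm1-5) grown 48 h at 37C in YPEG (ethanol/glycerol non-fermentable) medium with 23 nl compound per well; growth rescue read as CellTiterGlo luminescence.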
A-T KAP1 phos – potential ataxia-telangiectasia treatments restoring KAP-1 phosphorylation; F2112 A-T fibroblasts, KAP-1 phosphorylation AlphaLISA; neocarzinostatin DNA damage 30 min before lysis; Potency, µM (highest dose often 57.5 µM), without a hit: top-dose activation, hits mostly activators; hit rate 0.19% among 320,000; AID 485349; note: % of control where 0% means no effect; nearly all actives have a fitted effect of over 45% in size
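hTERT-immortalized A-T patient fibroblasts (F2112), 500 cells/well in OPTI-MEM, 1% FBS, got compounds for 60 min, then NCS for 30 min at 37C. Lysates were then assayed for phospho-KAP-1 by AlphaLISA (anti-pKAP1 donor, anti-KAP1 acceptor beads), 6 hr at 25C.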
SW480 rerep – DNA re-replication induction in SW480 cells | SW480 DNA re-replication, Hoechst DNA content imaging, 48 h | Potency, µM (doses to about 46.1 µM), for inactives: at the top dose re-replication activation, usual class: activators | hit rate 1.8% among 340,000; note: % of control where 0% means no effect; nearly all actives have a fitted effect of over 55% in size
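Readout is total intensity of Hoechst-stained nuclei, excited at 405 nm and collected at 500-530 nm. Compound treatment lasted 48 hr at 37 C in 5% CO2 before staining.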
Starred values were filed as active, the others as inactive; ? = inconclusive; / = not tested or not shown. Calls come from the whole dose curve; as a rule, active = well fitted activation curve with a large enough effect; inconclusive = small, poorly fitted or top-dose-only effect; inactive = no such curve, though single readings can be large or run the other way. Potency is the fitted concentration of half-maximal effect.

SMILES	a7 integrin act	MCF10A rereplic	Mito fusion yeast	A-T KAP1 phos	SW480 rerep
O=Cc1sc(=O)n(Cc2cccc(C(=O)O)c2)c1Cl	?	29µM*	-2%	12%	4%
O=C(CN1CCN(c2ccccc2F)CC1)NC(=O)NC1CCCCC1	2%	?	/	6%	19%
COc1cccc(NC(=O)c2ccc3c(c2)CCCC3)c1	5.6µM*	0%	26%	7%	-8%
CCc1ccc(C2C(C#N)=C(N)C(C#N)(C#N)C3=CCC(C(C)(C)C)CC32)cc1 (stereo not drawn)	-70%	15µM*	?	25%	8.2µM*
COc1ccc2c(c1)c(CC(=O)NCc1cc([N+](=O)[O-])ccc1O)c(C)n2C(=O)c1ccc(Cl)cc1	4%	23µM*	-4%	9%	-2%
Cc1ccc(/C=C2\SC(N3CCCC3)=NC2=O)cc1	/	/	13%	-4%	/
CC1Cc2ccccc2N1S(=O)(=O)c1cnc(Cl)c(Br)c1 (stereo not drawn)	-63%	?	-2%	-4%	?
Cn1cc(S(=O)(=O)Nc2ccc(OC(F)(F)F)cc2)c(=O)n(C)c1=O	3%	4%	4%	13µM*	-2%
COc1ccc(OCC(=O)Nc2ccccc2N2CCCCC2)cc1	-27%	3.3µM*	-8%	11%	12µM*
CN(C)c1nc(N)c2ncc(=S)[nH]c2n1	-4%	29µM*	7%	-8%	?
O=C1c2cccc3cccc(c23)C(=O)C1(O)O	-36%	21µM*	/	/	?
CCCCN(C1CCS(=O)(=O)C1)S(=O)(=O)c1cccs1 (stereo not drawn)	-3%	?	-14%	-7%	-562%
CN(C(=S)NC1CCCCC1)C1(c2ccccc2Cl)CCCCC1=O (stereo not drawn)	23%	-9%	20µM*	3%	16%
O=C(COC(=O)c1ccc([N+](=O)[O-])o1)Nc1cccc(S(=O)(=O)N2CCCCC2)c1	-46%	-1%	-3%	5%	-7%
Cc1cc(C)nc(/N=C2\NC(=O)CC(C(=O)O)N2c2ccc(Cl)cc2)n1 (stereo not drawn)	-3%	0%	-3%	-8%	3%
Cc1cccc(N(CC(O)CON=C2c3ccccc3-c3ccccc32)S(C)(=O)=O)c1 (stereo not drawn)	3%	16µM*	25%	3%	?
O=[N+]([O-])c1ccc(N2N=C(c3ccco3)CC2c2ccccc2)cc1 (stereo not drawn)	-8%	8.2µM*	11%	6%	?
N=c1c(C(=O)NCc2ccccc2)cc2c(=O)n3ccccc3nc2n1Cc1ccco1	-56%	13µM*	4%	/	16µM*
CC(C)CCNC(=O)C(=O)Nc1cc2c3c(c1)CCC(=O)N3CCC2	0%	3%	-20%	14%	-8%
CC(C)c1ccc2c(c1)CCC1C(C)(CN)CCCC21C (stereo not drawn)	-57%	16µM*	-46%	-1%	3.3µM*
COc1ccc(N2CCN(C(=O)CNS(=O)(=O)c3ccc(Br)s3)CC2)cc1	?	?	-6%	-6%	0%
CCOC(=O)c1cnc2ccc(C)cc2c1Nc1ccc(N2CCOCC2)cc1	0%	21µM*	23%	-5%	16%
COc1ccc(C(=O)N2c3ccccc3C=CC2C#N)cc1 (stereo not drawn)	-13%	?	22%	10%	?
Cc1ccc(Cl)cc1NC(=O)CNC(=O)N1CC(=O)Nc2ccccc21	-16%	-1%	6%	-4%	29µM*
O=C(N/N=C/c1cc(Br)cs1)c1ccc2c(c1)OCCO2	-3%	?	-5%	0%	?
SMILES	a7 integrin act	MCF10A rereplic	Mito fusion yeast	A-T KAP1 phos	SW480 rerep
CC(C)N(Cc1ccccc1)S(=O)(=O)c1ccc(Cl)nc1	-19%	16%	-13%	2%	?
N/C(=N\OC(=O)c1ccccc1)C(Cc1ccccc1)C(=O)NOC(=O)c1ccccc1 (stereo not drawn)	-33%	?	/	/	?
CCn1c(SCc2cccc(F)c2)nnc1-c1cccnc1	7%	0%	1%	0%	?
Cc1ccc(CNC(=O)c2ccc(NS(=O)(=O)c3c(C)noc3C)cc2)cc1	10%	4%	1%	2%	-6%
Nc1c(C(=O)NCc2ccco2)c2nc3ccccc3nc2n1CCc1ccccc1F	-52%	2.6µM*	19%	14%	5.8µM*
O=C(c1ccc([N+](=O)[O-])cc1Cl)N1CCN(Cc2ccccc2)CC1	-1%	/	/	/	/

Source: PubChem (National Center for Advancing Translational Sciences (NCATS))
